AC50 and activity, negative = inhibition data for 62 compounds are collected here from PubChem BioAssay AID1851 (National Center for Advancing Translational Sciences (NCATS), 2009).

The campaign covered roughly 16,000 compounds. About 2,600 (16%) were called active. Roughly 20% stayed inconclusive and do not appear here. Calls follow the shape of the dose curve; as a rule, active = well fitted curve in the direction sought with a large enough effect; inconclusive = small, poorly fitted or top-dose-only effect, or effect the other way; inactive = no such curve, though single readings can be large or run the other way. A selection follows.
% is scaled to controls: 0 for no effect and ±100 for the full control effect.

This experiment deals with Cytochrome P450 2D6 (Homo sapiens) (UniProt P10635). Briefly: Cytochrome panel assay with activity outcomes. The settings on record: recombinant CYP, pro-luciferin dealkylation, luminescence, p450-cyp2d6; series mostly up to 57.1 µM.
Cytochrome P450 2D6 (Homo sapiens), sequence (P10635 whole entry, looked up): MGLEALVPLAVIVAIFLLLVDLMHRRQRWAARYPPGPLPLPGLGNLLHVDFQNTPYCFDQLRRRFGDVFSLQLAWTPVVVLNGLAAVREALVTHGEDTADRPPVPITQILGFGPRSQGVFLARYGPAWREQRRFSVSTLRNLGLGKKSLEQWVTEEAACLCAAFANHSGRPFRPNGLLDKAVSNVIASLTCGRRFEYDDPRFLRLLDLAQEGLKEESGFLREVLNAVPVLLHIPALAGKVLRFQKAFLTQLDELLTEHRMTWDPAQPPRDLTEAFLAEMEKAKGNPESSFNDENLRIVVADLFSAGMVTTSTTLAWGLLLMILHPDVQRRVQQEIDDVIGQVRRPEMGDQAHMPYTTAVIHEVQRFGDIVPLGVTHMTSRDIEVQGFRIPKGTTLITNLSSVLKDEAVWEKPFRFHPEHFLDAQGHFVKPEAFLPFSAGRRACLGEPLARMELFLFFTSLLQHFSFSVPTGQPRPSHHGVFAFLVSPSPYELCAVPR
`CC(=O)NS(=O)(=O)c1ccc(NC(=S)NC(=O)C(C)(C)C)cc1`: the AC50 entry was “inactive”.
Same read-out and setting: the result for `Cc1nn2c(NCC(C)C)c3c(nc2c1-c1ccccc1)CCC3` reads “inactive”.
Still for that read-out and setting: the result for `O=C(CSCc1cccc(Cl)c1)NCc1ccc2c(c1)OCO2` reads 1 µM (active); that for `COc1ccc2c3c([nH]c2c1)[C@@H]1C[C@@H]2[C@@H](C[C@H](O)[C@H](OC)[C@H]2C(=O)O)CN1CC3`, “inactive”.
With `CO[C@@H]1COC(=O)[C@H](C)NC(=O)[C@@H](C)COC(=O)CCC[C@H]1C`, the activity, negative = inhibition was 8.56% [at 11.4 µM] (inactive).
`O=C(CSc1ccc(Cl)cc1)Nc1cccc(-c2nc3ncccc3o2)c1`: the concentration at half-maximal activity (AC50) was 8.91 µM (active).
Same read-out and setting: the result for `O=[N+]([O-])c1ccc(N/N=C\c2cccn2-c2ccccc2)nc1` reads 4.47 µM (active); that for `Cc1ccc(NC(=O)CN2CCC(NC(=O)Cc3ccccc3)CC2)cc1C`, “inactive”.
Turning to `Cn1cccc1C(=O)N1CCC2(CCCN(Cc3ccc(C#N)cc3)C2)CC1`, the AC50 entry is “inactive”.
As to `Cc1cc(OC(=O)c2ccccc2Br)cc(=O)n1C`, the AC50 entry was “inactive”.
Turning to `Cn1cc[nH]c1=S`, the activity, negative = inhibition is 6.67% [at 25.6 µM] (inactive).
For `COC(=O)C/C=C\[C@@H](C)[C@@H](/C=N\O[C@@H](C)CN1CCCc2nc(C)c(C)cc21)NS(=O)(=O)c1ccc(C)cc1`, the AC50 was 3.16 µM (active).
As to `O=C(NCC1CCCO1)c1onc(CSc2ccccc2F)c1C(=O)O` (configuration not stated), the AC50 result is “inactive”.
Take `CCn1c(=O)[nH]c2ccccc21`: the AC50 result is “inactive”.
For `O=C(Nc1cccc2ccccc12)/C(=C/c1ccc([N+](=O)[O-])cc1)NC(=O)c1ccccc1`, the AC50 result was “inactive”.
As to `COc1ccc(C2C(C(=O)N3CCOCC3)c3ccccc3C(=O)N2c2ccc(OC)cc2)cc1` (configuration not stated), the AC50 result was “inactive”.
For `Cc1ccccc1OC1C(=O)N(Cc2ccc3c(c2)OCO3)C1c1sccc1C` (configuration not stated), the AC50 is 8.91 µM (active).
For `NC1=N[C@H](c2ccc(Cl)cc2)N(c2ccc(S(=O)(=O)Nc3ncccn3)cc2)C(N)=N1`, the activity, negative = inhibition was -2.11% [at 11.4 µM] (inactive).
For `CCNC(=O)CC1C(=O)N(c2ccc(F)cc2)C(=O)N1CCc1ccc(OC)cc1` (configuration not stated), the AC50 entry is “inactive”.
The same measure, in the same setting: then `Nc1c(C(=O)NCc2ccccc2)sc2nc3c(cc12)C(=O)CCC3`, with “inactive”; and `Cc1ccccc1C(=O)NC(NCc1ccco1)C(Cl)(Cl)Cl` (configuration not stated), with “inactive”; and `O=C(NNC(=O)C1CCN(S(=O)(=O)c2ccc(Cl)cc2)CC1)c1ccc(Cl)cc1`, with “inactive”.
Still for that read-out and setting: the result for `Cc1cnc(CNc2ncnc3ccc(-c4ccccc4CN(C)C)cc23)cn1` reads 2.51 µM (active); that for `Clc1ccc(CSc2nnc(-c3cccnc3)o2)cc1`, 14.1 µM (active).
In the case of `COC(=O)CCC(=O)NNC(=O)c1ccc(Br)cc1`, the AC50 result was “inactive”.
Same read-out and setting: the result for `COc1ccc(C(=O)N2CCC3(CCCN(C)C3)CC2)cc1` reads “inactive”; that for `COCCOC(=O)C1=C(C)NC(=O)N(C(C)=O)C1c1ccc(Cl)cc1` (configuration not stated), “inactive”; that for `NCCCCNCCCN`, “inactive”.
On the same count and under the same terms, the result for `Cc1cc2nnc(SCC(=O)OC(C)C)n2c2ccccc12` reads “inactive”.
With `CC1CCCC(NC(=O)c2n[nH]c(=O)c3ccccc23)C1C` (configuration not stated), the AC50 entry was “inactive”.
Same read-out and setting: then `Cc1csc(NC(=O)CCNS(=O)(=O)c2ccc3c(c2)c(=O)n(C)c(=O)n3C)n1`, with “inactive”; and `COC(=O)[C@@]1(Cc2ccc(F)cc2)[C@H]2c3cc(C(=O)N4CCCC4)n(CCc4c[nH]c5ccccc45)c3C[C@H]2CN1C(=O)c1ccccc1`, with “inactive”; and `CC(=O)NC(C)C(c1cccs1)N1CCN(c2ccccc2)CC1` (configuration not stated), with “inactive”.
Same read-out and setting: then `C=CCC(NCc1ccco1)c1ccc(OC)cc1` (configuration not stated), with 5.01 µM (active); and `CCn1c(Cc2ccccc2)nnc1SCC(=O)NC(C)(C)C`, with “inactive”.
For the compound `C[C@@H](C(=O)NCCF)[C@H]1C[C@]1(C)[C@H](NC(=O)OCc1ccccc1)c1ccccc1`, the AC50 is 6.31 µM (active).
`CN(C)Cc1cc(Cl)c(O)c(CN(C)C)c1`: the activity, negative = inhibition was -14% [at 11.4 µM] (inactive).
Consider `COC(=O)C1(C)C=C2C(=C(c3ccccc3)C(=O)C2C)CN1` (configuration not stated), for which the AC50 entry was “inactive”.
On the same count and under the same terms, then `CC(=O)OCC(=O)[C@@]1(O)[C@H](C)C[C@@H]2[C@H]3CCC4=CC(=O)C=C[C@]4(C)[C@]3(F)[C@@H](O)C[C@@]21C`, with “inactive”.
As to `COC(=O)[C@@H]1O[C@@H](c2c(OC)c(OC)c(C)c(OC)c2OC)[C@H](C)[C@@H](O)[C@@H]1C`, the activity, negative = inhibition was 15.2% [at 11.4 µM] (inactive).
As for `COCC(=O)N1CCC2(CC1)CCN(c1ncccn1)CC2`, the AC50 entry is “inactive”.
The same measure, in the same setting: the result for `CCOc1ccc(Cc2nccc3cc(OCC)c(OCC)cc23)cc1OCC` reads “inactive”.
Same read-out and setting: then `CCOC(=O)CN(c1ccccn1)S(=O)(=O)c1ccccc1`, with “inactive”; and `Cn1c(=O)cnc2cnc(Nc3ccccc3)nc21`, with “inactive”.
The same measure, in the same setting: then `Cc1cccc(NC(=O)CSc2nc(-c3ccccc3)c(C#N)c(=O)[nH]2)c1C`, with “inactive”; and `FC(F)(F)c1ccccc1-c1nc(Nc2ccncc2)c2ccccc2n1`, with 25.1 µM (active).
On to `CCOC(=O)c1c(NC(=O)c2ccc(S(=O)(=O)N3CCOCC3)cc2)sc2c1CCN(C)C2`, for which the AC50 entry is “inactive”.
The same measure, in the same setting: the result for `c1ccc(SCc2nc3ccccc3[nH]2)cc1` reads 10 µM (active); that for `CN(C)c1ncc2nc(-c3cccs3)c(=O)n(-c3ccccc3)c2n1`, “inactive”; that for `COC(=O)c1sccc1NC(=O)CSc1ccccc1NS(=O)(=O)c1ccc(Cl)cc1`, “inactive”.
Consider `CC(C)Cn1cnc2c(Sc3c([N+](=O)[O-])ncn3C)nc(N)nc21`, for which the activity, negative = inhibition is 8.92% [at 11.4 µM] (inactive).
For the compound `O=C(Nc1ccc(Cl)cc1)c1cnc(-c2ccccc2)nc1-c1ccccc1`, the AC50 result is “inactive”.
Still for that read-out and setting: then `COC(=O)N[C@H](c1ccccc1)[C@@]1(C)C[C@@H]1[C@@H](C)C(=O)Nc1ccc2ccccc2c1`, with 0.0316 µM (active); and `C[n+]1ccccc1/C=N\O`, with “inactive”; and `CCOC(=O)c1c(C)[nH]c2ccc3c(c12)CN1CCc2cc(OC)ccc2[C@@H]1O3`, with “inactive”.
In the case of `CC(=O)Nc1ccnc(-c2cccnc2)n1`, the AC50 entry is “inactive”.
The same measure, in the same setting: then `O=C(CO)N/N=C/c1ccccc1F`, with “inactive”.
Still for that read-out and setting: the result for `COc1cc(C2C(C#N)=C(N)N(Nc3ccccc3)C3=C2C(=O)CC(C)(C)C3)ccc1OCc1cccc(F)c1` (configuration not stated) reads “inactive”; that for `CCOC(=O)c1sc2nc3c(cc2c1N)COC(C(C)C)C3` (configuration not stated), “inactive”; that for `Cc1cc(C)c2[nH]c(=O)c(CN(Cc3ccco3)C(=O)c3cccs3)cc2c1`, “inactive”.
The same measure, in the same setting: the result for `O=S(=O)(c1ccccc1)N1N=C(c2cccs2)CC1c1ccc(Br)cc1` (configuration not stated) reads 1.12 µM (active); that for `Cc1nc(S(=O)(=O)NC2CCCCC2)c(C#N)c(C)c1Cl`, “inactive”.
